The record followed here is PubChem BioAssay (NCI).

The structures appear in SMILES notation. This is part of a sample that, as a whole, favours compounds with a hit. Of some 79,000 tested, about 15% had one in any assay. Unmarked numbers belong to inactive results. Calls of active or inactive are those of the source. Rule as the data show it: active = growth inhibition above about 70%; inactive = the rest.

Assay [1] in a line: NCI Yeast Anticancer Drug Screen. Data for the rad50 strain (AID 155).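 Also: 0% = growth of vehicle-only cultures of the same strain.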 To be noted: S. cerevisiae rad50 strain growth inhibition, active compounds read high. Put shortly: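 Compounds were tested on a yeast strain with an engineered DNA damage repair alteration; the reported value is growth inhibition normalised to vehicle treatment.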
The nature of assay [2]: NCI Yeast Anticancer Drug Screen. Data for the mec2-1 strain (AID 157). To be noted: S. cerevisiae mec2-1 strain, active compounds read high. Put shortly: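 Mutant yeast (mec2-1) grown with compound; growth inhibition relative to vehicle control reported.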
A short description of assay [3]: NCI Yeast Anticancer Drug Screen. Data for the sgs1 mgt1 strain (AID 161).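 Also: 0% = growth of cultures given vehicle only.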 To be noted: S. cerevisiae sgs1 mgt1 strain, active compounds read high. The procedure, abridged:
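Percent growth inhibition was derived by comparing compound-exposed mutant yeast with vehicle-exposed cultures. The strain carries alterations in DNA damage repair.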

Assay [4] in a line: NCI Yeast Anticancer Drug Screen. Data for the cln2 rad14 strain (AID 165).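 Also: 0% = growth equal to vehicle treated cultures.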 To be noted: S. cerevisiae cln2 rad14 strain, active compounds read high. The procedure, abridged: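 Readout is yeast growth inhibition versus vehicle-treated controls, using a strain with cln2 and rad14 alterations exposed to compound.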
A short description of assay [5]: NCI Yeast Anticancer Drug Screen. Data for the bub3 strain (AID 167). To be noted: S. cerevisiae bub3 mutant strain, active compounds read high. The procedure, abridged:
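Growth of a checkpoint-deficient yeast mutant is measured after compound exposure. Values represent inhibition relative to vehicle.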

The nature of assay [6]: NCI Yeast Anticancer Drug Screen. Data for the mlh1 rad18 strain (AID 175). To be noted: S. cerevisiae mlh1 rad18 strain growth inhibition, active compounds read high. Put shortly:
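Genetically defined yeast (DNA repair-deficient) exposed to compounds; growth inhibition determined relative to vehicle.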

Setting [7] is: at 5.0 µM (retest, dose inferred, filed as 0.5).
[8] abbreviates: at 50.0 µM (retest, dose inferred, filed as 5.0).

Turning to `C[n+]1c(-c2ccc(/C=N\NC(=O)c3cccc(C(=O)N/N=C/c4ccc(-c5cn6ccccc6[n+]5C)cc4)c3)cc2)cn2ccccc21`, the growth inhibition was -14% in assay [1] (setting [7]); 99% (active) in assay [1] (setting [8]); 98% (active) in assay [1] (at 50.0 µM); 27% in assay [2] (setting [7]); 99% (active) in assay [2] (setting [8]); 98.5% (active) in assay [2] (at 50.0 µM). Also, the growth inhibition in assay [3] (setting [7]) is 0%; in assay [3] (setting [8]), 99% (active); in assay [3] (at 50.0 µM) it was 98.2% (active); in assay [4] (setting [7]) it was -4%; in assay [4] (setting [8]), 99% (active); in assay [4] (at 50.0 µM), 97.7% (active). For the same compound, the growth inhibition was 15% in assay [5] (setting [7]); 99% (active) in assay [5] (setting [8]); 98% (active) in assay [5] (at 50.0 µM); -14% in assay [6] (setting [7]); 99% (active) in assay [6] (setting [8]); 98.5% (active) in assay [6] (at 50.0 µM).
With `CN=S(=O)(OCCCCCCCCCOS(=O)(=NC)c1ccc(C)cc1)c1ccc(C)cc1` (stereo not given), the growth inhibition is 17% in assay [1] (setting [7]); 12% in assay [1] (setting [8]); 42.5% in assay [1] (at 50.0 µM); 14% in assay [2] (setting [7]); 6% in assay [2] (setting [8]); 70% (active) in assay [2] (at 50.0 µM). Moreover, the growth inhibition in assay [3] (setting [7]) was 16%; in assay [3] (setting [8]) it was 15%; in assay [3] (at 50.0 µM), 19.7%; in assay [4] (setting [7]), 29%; in assay [4] (setting [8]) it was -1%; in assay [4] (at 50.0 µM), -5.85%. The growth inhibition in assay [5] (setting [7]) was 20%; in assay [5] (setting [8]), 20%; in assay [5] (at 50.0 µM), -35.3%; in assay [6] (setting [7]) it was 18%; in assay [6] (setting [8]) it was 11%; in assay [6] (at 50.0 µM) it was -80.8%.
For `O=P1(NCC2CCCO2)OCC2(CO1)COP(=O)(NCC1CCCO1)OC2` (stereo not given), the growth inhibition is 99% (active) in assay [1] (setting [7]); 95% (active) in assay [1] (setting [8]); 47.3% in assay [1] (at 50.0 µM); 100% (active) in assay [2] (setting [7]); 98% (active) in assay [2] (setting [8]); 99.6% (active) in assay [2] (at 50.0 µM). Moreover, the growth inhibition is 100% (active) in assay [3] (setting [7]); 98% (active) in assay [3] (setting [8]); 99% (active) in assay [3] (at 50.0 µM); 99% (active) in assay [4] (setting [7]); 96% (active) in assay [4] (setting [8]); 98.4% (active) in assay [4] (at 50.0 µM). The growth inhibition in assay [5] (setting [7]) was 99% (active); in assay [5] (setting [8]), 97% (active); in assay [5] (at 50.0 µM), 98.5% (active); in assay [6] (setting [7]) it was 100% (active); in assay [6] (setting [8]) it was 96% (active); in assay [6] (at 50.0 µM) it was 98.7% (active).
On to `O/N=C1/CCCC/C1=C\c1ccc(Cl)c(Cl)c1`, for which the growth inhibition is 5% in assay [1] (setting [7]); 99% (active) in assay [1] (setting [8]); 98.8% (active) in assay [1] (at 50.0 µM); 1% in assay [2] (setting [7]); 99% (active) in assay [2] (setting [8]); 99.3% (active) in assay [2] (at 50.0 µM). Besides, the growth inhibition is 28% in assay [3] (setting [7]); 100% (active) in assay [3] (setting [8]); 99.2% (active) in assay [3] (at 50.0 µM); -6% in assay [4] (setting [7]); 99% (active) in assay [4] (setting [8]); 99.2% (active) in assay [4] (at 50.0 µM). The growth inhibition was -3% in assay [5] (setting [7]); 99% (active) in assay [5] (setting [8]); 99.3% (active) in assay [5] (at 50.0 µM); 11% in assay [6] (setting [7]); 96% (active) in assay [6] (setting [8]); 99.1% (active) in assay [6] (at 50.0 µM).
Take `O=C(CCCN1CCC(C(O)c2ccc(F)cc2)CC1)c1ccc(F)cc1` (stereo not given): the growth inhibition in assay [1] (setting [7]) was 37%; in assay [1] (setting [8]) it was 86% (active); in assay [1] (at 50.0 µM), 71.5% (active); in assay [2] (setting [7]) it was 33%; in assay [2] (setting [8]) it was 78% (active); in assay [2] (at 50.0 µM), 69.5%. Moreover, the growth inhibition is 47% in assay [3] (setting [7]); 95% (active) in assay [3] (setting [8]); 79.8% (active) in assay [3] (at 50.0 µM); 47% in assay [4] (setting [7]); 87% (active) in assay [4] (setting [8]); 68% in assay [4] (at 50.0 µM). The growth inhibition in assay [5] (setting [7]) is 53%; in assay [5] (setting [8]), 97% (active); in assay [5] (at 50.0 µM), 75.8% (active); in assay [6] (setting [7]), 62%; in assay [6] (setting [8]) it was 89% (active); in assay [6] (at 50.0 µM), 68.5%.
In the case of `Cc1ccc(Nc2nc(C)c(C(=O)C/C(=N\NC(N)=S)C(=O)Nc3ccc(Cl)cc3C)s2)cc1`, the growth inhibition was -6% in assay [1] (setting [7]); 19% in assay [1] (setting [8]); 71.5% (active) in assay [1] (at 50.0 µM); -12% in assay [2] (setting [7]); -3% in assay [2] (setting [8]); 17.2% in assay [2] (at 50.0 µM). Further, the growth inhibition in assay [3] (setting [7]) is -3%; in assay [3] (setting [8]), 11%; in assay [3] (at 50.0 µM), 82.3% (active); in assay [4] (setting [7]) it was -8%; in assay [4] (setting [8]) it was 10%; in assay [4] (at 50.0 µM), 34.6%. Also, the growth inhibition is -19% in assay [5] (setting [7]); 5% in assay [5] (setting [8]); 33% in assay [5] (at 50.0 µM); 12% in assay [6] (setting [7]); -9% in assay [6] (setting [8]); 57.1% in assay [6] (at 50.0 µM).
Regarding `CC(=O)OC1=CC2(OC(C)=O)CC(C)(C)C1C1C(=O)C=CC(=O)C12` (stereo not given), the growth inhibition is 8% in assay [1] (setting [7]); 14% in assay [1] (setting [8]); 53.1% in assay [1] (at 50.0 µM); -8% in assay [2] (setting [7]); 10% in assay [2] (setting [8]); 65.3% in assay [2] (at 50.0 µM). Further, the growth inhibition in assay [3] (setting [7]) was 0%; in assay [3] (setting [8]), 13%; in assay [3] (at 50.0 µM) it was 68.2%; in assay [4] (setting [7]) it was 3%; in assay [4] (setting [8]) it was -10%; in assay [4] (at 50.0 µM) it was 33.9%. The growth inhibition in assay [5] (setting [7]) is 4%; in assay [5] (setting [8]) it was 14%; in assay [5] (at 50.0 µM), 73.8% (active); in assay [6] (setting [7]) it was 5%; in assay [6] (setting [8]), 21%; in assay [6] (at 50.0 µM), 17.1%.
With `Cc1c(N)ccc(O)c1C`, the growth inhibition in assay [1] (setting [7]) was 1%; in assay [1] (setting [8]) it was 46%; in assay [1] (at 50.0 µM), 87.7% (active); in assay [2] (setting [7]) it was -1%; in assay [2] (setting [8]), 30%; in assay [2] (at 50.0 µM), 90.9% (active). Moreover, the growth inhibition in assay [3] (setting [7]) was -2%; in assay [3] (setting [8]) it was 37%; in assay [3] (at 50.0 µM), 43.2%; in assay [4] (setting [7]), -3%; in assay [4] (setting [8]), 17%; in assay [4] (at 50.0 µM), 86.3% (active). The growth inhibition in assay [5] (setting [7]) is 1%; in assay [5] (setting [8]) it was 41%; in assay [5] (at 50.0 µM), 96.8% (active); in assay [6] (setting [7]) it was 1%; in assay [6] (setting [8]), 35%; in assay [6] (at 50.0 µM) it was 96.6% (active).
With `COc1cc(/C=C2\Sc3scc(-c4cccc([N+](=O)[O-])c4)[n+]3C2=O)cc(OC)c1OC`, the growth inhibition is 1% in assay [1] (setting [7]); 94% (active) in assay [1] (setting [8]); 99% (active) in assay [1] (at 50.0 µM); -1% in assay [2] (setting [7]); 82% (active) in assay [2] (setting [8]); 99% (active) in assay [2] (at 50.0 µM). The growth inhibition in assay [3] (setting [7]) was 13%; in assay [3] (setting [8]), 40%; in assay [3] (at 50.0 µM), 86.2% (active); in assay [4] (setting [7]), -26%; in assay [4] (setting [8]), 91% (active); in assay [4] (at 50.0 µM), 98.4% (active). Also, the growth inhibition in assay [5] (setting [7]) is -10%; in assay [5] (setting [8]), 95% (active); in assay [5] (at 50.0 µM), 99.1% (active); in assay [6] (setting [7]), 5%; in assay [6] (setting [8]) it was 73% (active); in assay [6] (at 50.0 µM), 99% (active).
Take `c1cc(CCSSCCc2ccncc2)ccn1`: the growth inhibition in assay [1] (setting [7]) was 7%; in assay [1] (setting [8]), 89% (active); in assay [1] (at 50.0 µM) it was 27.5%; in assay [2] (setting [7]), 1%; in assay [2] (setting [8]), 87% (active); in assay [2] (at 50.0 µM) it was 50.9%. For the same compound, the growth inhibition in assay [3] (setting [7]) was -1%; in assay [3] (setting [8]), 79% (active); in assay [3] (at 50.0 µM) it was 33.5%; in assay [4] (setting [7]) it was 4%; in assay [4] (setting [8]), 42%; in assay [4] (at 50.0 µM), 72.8% (active). In addition, the growth inhibition is 1% in assay [5] (setting [7]); 98% (active) in assay [5] (setting [8]); 38.4% in assay [5] (at 50.0 µM); 2% in assay [6] (setting [7]); 92% (active) in assay [6] (setting [8]); 30.3% in assay [6] (at 50.0 µM).
